Assay results published in PubChem BioAssay (NCATS).
Results filed as inconclusive are left out. A number with no mark means an inactive call. The source made the active and inactive calls. Calls come from the whole dose curve; as a rule, active = well fitted inhibition curve with a large enough effect; inconclusive = small, poorly fitted or top-dose-only effect; inactive = no such curve, though single readings can be large or run the other way.
% is set by controls: 0 for no effect and ±100 for the full control effect; potency is the fitted concentration of half-maximal effect.

Experiment: P-glycoprotein substrates identified in KB-3-1 adenocarcinoma cell line, qHTS therapeutic library screen (AID 1346986); note: nearly all actives have a fitted effect of over 60% in size;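 note: potency is for cytotoxicity meaning loss of cell viability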
Settings: KB-3-1 parental cells viability, CellTiter-Glo, 72 h; series mostly up to 44.5 µM; activity change, negative = cytotoxicity: at the top concentration
Experimental: The ATP-binding cassette transporters P-glycoprotein (P-gp) is known to limit brain penetration of many chemotherapy drugs. […] We used the CellTiter-Glo viability assay to test library compounds against the parental KB-3-1 human cervical adenocarcinoma cell line and the colchicine-selected sub-line KB-8-5-11 that over-expresses P-gp. KB-8-5-11 cells were also tested in the presence of a P-gp inhibitor (tariquidar) to assess reversability of transporter-mediated resistance. Of the tested compounds, a total of 90 P-gp substrates were identified including 55 newly identified P-gp substrates. Substrates were confirmed using an orthogonal killing assay against HEK-293 cells transfected with P-gp. As exemplars, we confirmed that AT7159 (cyclin-dependent kinase inhibitor); AT9283, (Janus kinase 2/3 inhibitor); ispinesib (kinesin spindle protein inhibitor); gedatolisib (PKI-587, phosphoinositide 3-kinase/mammalian target of rampamycin inhibitor); GSK-690693 (AKT inhibitor); and KW-2478 (heat shock protein 90 inhibitor) were substrates , and direct ATPase stimulation was assessed. ABCG2 was also found to confer high levels of resistance to AT9283, GSK-690693 and gedatolisib, while ispinesib, AT7519 and KW-2478 were weaker substrates.
The HeLa derivative cell line, KB-3-1, and its colchicine-selected, P-gp-overexpressing subline, KB-8-5-11 were maintained in DMEM with 10% FCS and Pen/Strep with glutamine at 37 degree C in 5% CO2. For KB-8-5-11 cells, colchicine was added to the medium at a concentration of 100 ng/mL. HEK-293 cells transfected with empty vector (pcDNA) or vector containing human ABCB1 (MDR-19) or ABCG2 (R-5) have been described previously (Robey, Lin, Qiu, Chan & Bates, 2011) and were maintained in EMEM supplemented with 10% FCS, Pen/Strep and glutamine with 2 mg/ml G418 to select for the expression of the transporter. Cultures were confirmed to be free of mycoplasma infection using the MycoAlert Mycoplasma Detection Kit (Lonza, Walkersville, MD). For the screen, assay medium was identical to culture medium except for KB-8-5-11 where colchicine was excluded from the medium.
All cell lines were plated into 1536-well plates at 500 cells/well in 5 uL media. Compounds were then pinned in dose-response using a 1536-head pin tool (Kalypsis, San Diego, CA) and plates were incubated at 37 degree C in 5% CO2 for an additional 72 h. CellTiter-Glo reagent (Promega) was dispensed into the wells, incubated for 5 min and luminescence was read on a ViewLux instrument (Perkin-Elmer). Cytotoxic compounds were defined as those that yielded a curve class of -1.1, -1.2, -2.1, -2.2, -2.3, or -2.4, a maximum response of >50% and an AC50 of < 10 uM. Cherry-picked hits from screening analysis were tested with both the KB pair of cell lines, and the pcDNA (empty vector control) and MDR-19 (P-gp overexpressing) pair were tested, in the absence and presence of tariquidar.
With CCN(CC)CCNC(=O)c1c(C)[nH]c(/C=C2\C(=O)Nc3ccc(Cl)cc32)c1C the Potency was 16.4 µM (active).
With Oc1cc(CNC(=S)/C=C/c2cc(O)c(O)c(Br)c2)cc(O)c1O the Potency was 7.31 µM (active).
For Cc1cc(-c2ccc(/C=C3\SC(=Nc4ccc(Cl)c(C(=O)O)c4)NC3=O)o2)c([N+](=O)[O-])cc1C, the “outcome” value was “inactive”.
In the case of CC(C)n1cc(-c2ccc(Oc3ccccc3)cc2)c2c(N)ncnc21, the Potency is reported as 14.6 µM (active).
In the case of N#Cc1cccc(CN2CCC(N(Cc3cccnc3)C(=O)Nc3ccccc3-c3ccccc3)CC2)c1, the “activity change, negative = cytotoxicity” value is reported as -16.1%.
For CNS(=O)(=O)c1ccc2c(c1)/C(=C/c1[nH]c3c(c1CCCN1CCN(C)CC1)CCCC3)C(=O)N2, the “outcome” value was “inactive”.
For CCn1c(=O)c2cc(C(N)=O)c(N)nc2n(C2CC2)c1=O, the “activity change, negative = cytotoxicity” value was 4.45%.
In the case of Cc1nc(CNc2ncnc3ccc(-c4ccc5c(c4)OCO5)cc23)cs1, the “activity change, negative = cytotoxicity” value is reported as 2.6%.
In the case of C[C@@H]1COCCN1c1cc(C2(S(C)(=N)=O)CC2)nc(-c2ccnc3[nH]ccc23)n1 (stereo not given in full), the Potency is reported as 6.51 µM (active).
With CCOc1cccc2c1OC(c1ccc(F)cc1)C([N+](=O)[O-])=C2 (stereo not given) the Potency was 8.2 µM (active).
For C=CC(=O)c1ccc2ccccc2c1, the “activity change, negative = cytotoxicity” value was 2.62%.
In the case of CC(=O)[C@H]1CCC2C3CCC4=CC(=O)CC[C@]4(C)C3[C@H](O)C[C@@]21C (stereo not given in full), the “activity change, negative = cytotoxicity” value is reported as -4.12%.
In the case of CSc1nc(N)cc(Oc2ccc(-c3nc(Nc4cccc(C(F)(F)F)c4)n[nH]3)cc2)n1, the Potency is reported as 4.61 µM (active).
In the case of COc1ccc2nc3ccc(OC)cc3c(SCCCN)c2c1, the “outcome” value is reported as “inactive”.
With Cc1cc(Nc2nc(NC(C)c3ccc(F)cc3)c(C#N)cc2F)n[nH]1 (stereo not given) the Potency was 0.164 µM (active).
With COc1ccc(CCNCc2ccc(OCc3ccc(Cl)nc3)c(OC)c2)cc1OC the “activity change, negative = cytotoxicity” value was -8.87%.
With Nc1ccc(-c2cnc(N)c(-c3ccc(Cl)cc3)c2)cn1 the “activity change, negative = cytotoxicity” value was -27.3%.
With COc1ccccc1-c1cc(Nc2cccc(CS(N)(=O)=O)c2)ncn1 the Potency was 11.6 µM (active).
For O=C1NC(=O)/C(=C\c2ccc3nccc(-c4ccncc4)c3c2)S1, the Potency was 1.16 µM (active).
For CC(=O)Nc1ccc(C(=O)NC(C)(C)C)cc1, the “activity change, negative = cytotoxicity” value was -39.5%.
Work on CCCCCCCCCCCCC/C=C/[C@@H](O)[C@H](CO)N(C)C yielded an activity change, negative = cytotoxicity of -2.89% [at 5.11 µM].
For O=C1OC(/C=C/c2ccccc2)=NC/1=C\c1cccnc1, the “outcome” value was “inactive”.
For Nc1ncnc2c1nc(Cl)n2C1O[C@H](CO)[C@@H](O)[C@H]1O (stereo not given in full), the Potency was 2.91 µM (active).
In the case of CN(C)CC(=O)N1CCC[C@@H](n2nc(-c3ccc(Oc4ccccc4)cc3)c3c(N)ncnc32)C1, the Potency is reported as 20.6 µM (active).
In the case of Oc1cccc(-c2nc(N3CCOCC3)c3sccc3n2)c1, the Potency is reported as 5.17 µM (active).
In the case of C=CC(=O)Nc1cccc(Nc2nc(Nc3ccccc3)ncc2C)c1, the Potency is reported as 18.4 µM (active).
In the case of O=c1[nH]ccc2c(S(=O)(=O)N3CCCNCC3)cccc12, the “activity change, negative = cytotoxicity” value is reported as 3.59%.
For Cc1c[nH]c(/C=C2\C(=O)Nc3ccccc32)c1CCC(=O)O, the “activity change, negative = cytotoxicity” value was -19.1%.
With CCCC(NC(=O)/C(C#N)=C/c1cccc(Br)n1)c1ccccc1 (stereo not given) the Potency was 16.4 µM (active).
In the case of CCc1c(C(=O)NNC(=O)[C@@H](O)c2cc(F)cc(F)c2)ccc(O)c1C, the “outcome” value is reported as “inactive”.
With CSc1cc2c(s1)c1cnn(Cc3ccccc3F)c(=O)c1n2C the “activity change, negative = cytotoxicity” value was -5.02%.
In the case of Cc1[nH]c(/C=C2\C(=O)Nc3ccc(F)cc32)c(C)c1C(=O)NC[C@H](O)CN1CCOCC1, the Potency is reported as 14.6 µM (active).
In the case of COc1ccc(-c2oc3ncnc(N)c3c2-c2ccc(NC(=O)Nc3cc(C(F)(F)F)ccc3F)cc2)cc1, the Potency is reported as 4.61 µM (active).
For O=C1NC(=O)/C(=C/c2ccc3nccc(-c4ccncc4)c3c2)S1, the Potency was 1.64 µM (active).
With Cc1cn([C@H]2C[C@H](O)[C@@H](CO)O2)c(=O)nc1N the “activity change, negative = cytotoxicity” value was -2.62%.
In the case of Cc1cc(/C=c2/sc3nc4ccccc4n3c2=O)c(C)n1-c1ccccc1, the “activity change, negative = cytotoxicity” value is reported as -9.93%.
With O=C1NC(=NCc2cccs2)S/C1=C/c1ccc2ncccc2c1 the Potency was 4.11 µM (active).
For O=C1c2ccccc2-c2nc3nnnn3nc21 (tested in a mixture with another compound), the Potency was 0.92 µM (active).
With O=C1CCCC2=C1C(c1ncccc1Br)N=C(Nc1nc3ccccc3o1)N2 (stereo not given) the “activity change, negative = cytotoxicity” value was 0.707%.
For CC(C)n1nc(-c2ccc(NC(=O)Nc3cccc(C(F)(F)F)c3)cc2)c2c(N)ncnc21, the Potency was 1.03 µM (active).
